Laboratory results reported in PubChem BioAssay AID1850 (Southern Research Specialized Biocontainment Screening …, 2009).
Among all 310,000 compounds or so, about 1,000 (0.32%) were called active. The rule behind the calls is not given here. Not all results are given here. Results with a measured potency or affinity are listed apart.

Experiment: PhoP regulon inhibitors, Salmonella typhi PhoP promoter GFP reporter, confirmatory (AID 1850);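 note: 0% = induced wells with vehicle and 100% = uninduced wells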
Details: fluorescence, 4 h, at 50 µM, stronger effect = higher value
With `CC(Oc1ccc(Br)cc1)C(=O)N(C)CC(=O)Nc1ccc(N2CCOCC2)cc1` (stereo not drawn) the inhibition was -2.3% (inactive). With `CCCCNc1cc(C)nc(NCc2ccccc2)n1` the inhibition was 15.8% (inactive). With `Cc1cc(N2CCCCC2)nc(NCc2ccccc2)n1` the inhibition was 5.84% (inactive). For `Cc1cc(Nc2ccccc2)nc(NCc2ccccc2)n1`, the inhibition was -0.96% (inactive). For `Cc1ccc(/C=N/Nc2cc(C)nc(NCc3ccccc3)n2)cc1`, the inhibition was 8.63% (inactive). In the case of `Cc1cc(Nc2cccc(F)c2)nc(NCc2ccccc2)n1`, the inhibition was -0.63% (inactive). For `Cc1cc(N2CCN(c3ccccc3)CC2)nc(NCc2ccccc2)n1`, the inhibition was -4.52% (inactive). For `Cc1cc(N/N=C/c2ccccc2)nc(NCc2ccccc2)n1`, the inhibition was -6.44% (inactive). In the case of `Cc1cc(OC2CCCCC2)nc(NCc2ccccc2)n1`, the inhibition was -3.41% (inactive). In the case of `CCOc1ccc(S(=O)(=O)Nc2ccccc2C(=O)NCc2ccco2)cc1`, the inhibition was -4.17% (inactive). For `CCOCCCNC(=O)c1ccc(N(C)S(=O)(=O)c2ccc(OC)cc2)cc1`, the inhibition was -7.69% (inactive). With `CCCCCC(O)CCC(=O)NNC1=CC(=O)CC(C)(C)C1` (stereo not drawn) the inhibition was 5.33% (inactive). In the case of `CC(=O)NCCCC(=O)NN1C(=S)N(Cc2ccccc2)C(=O)C1CC(=O)Nc1cccc(C)c1` (stereo not drawn), the inhibition was -3.38% (inactive). For `COc1ccc(CCNC(=O)c2ccc(OCC(=O)N3CCOCC3)c(OC)c2)cc1OC`, the inhibition was 2.3% (inactive). For `O=C(NC(=S)Nc1ccc(S(=O)(=O)Nc2nccs2)cc1)c1cccc(F)c1`, the inhibition was 9.55% (inactive). In the case of `O=C(Nc1cccc(N=Cc2cc(Br)cc(Br)c2O)c1)c1ccco1`, the inhibition was 18.1% (inactive). With `O=C(Nc1cc(Br)c(O)c(Br)c1)c1cccc(NC(=O)c2ccco2)c1` the inhibition was -5.68% (inactive). With `O=C(Nc1cccnc1)c1ccc(Br)c(S(=O)(=O)N2CCCC2)c1` the inhibition was 1.47% (inactive). In the case of `O=C(Nc1nnc(-c2ccco2)o1)c1ccc(Cl)cc1`, the inhibition was 0.38% (inactive). For `Cc1cccc(C(=O)Nc2nnc(-c3ccco3)o2)c1`, the inhibition was -1.28% (inactive). With `O=C(Nc1nnc(-c2ccccn2)o1)c1cccc(Br)c1` the inhibition was 3.24% (inactive). With `O=C(Nc1nnc(-c2ccccn2)o1)c1ccc(Br)cc1` the inhibition was -1.87% (inactive). With `Cc1cccc(CC(=O)N2CCC(n3nccc3NC(=O)C3CC3)CC2)c1` the inhibition was -7.5% (inactive). With `O=C(NCc1ccccc1)c1nc(-c2cccs2)no1` the inhibition was -1.19% (inactive). In the case of `CN(Cc1ccon1)C(=O)C1CCC(=O)N(Cc2ccc(Cl)cc2)C1` (stereo not drawn), the inhibition was -14.1% (inactive). For `Cc1cc(C(=O)CC#N)c(C)n1-c1ccc(OC(F)F)cc1`, the inhibition was -0.727% (inactive). In the case of `O=C(C[n+]1ccc2ccccc2c1)c1cccc2ccccc12`, the inhibition was -0.15% (inactive). With `Cc1ccc(S(=O)(=O)NNC(=O)c2sc(=S)n(C)c2C)cc1` the inhibition was -24.1% (inactive). For `Cc1ccc(N2C(=O)C3C4C=CC(CNC(=S)N5CCN(c6ccccn6)CC5)(O4)C3C2=O)cc1` (stereo not drawn), the inhibition was 5.6% (inactive). With `COc1ccc(/C=N\NC(=O)c2cccc(F)c2)cc1COc1ccccc1` the inhibition was -7.03% (inactive). In the case of `CC1=C(C(=O)O)N2C(=O)C(NC(=O)c3ccn(C)n3)C2SC1` (stereo not drawn), the inhibition was 7.91% (inactive). For `C=CC1=C(C(=O)O)N2C(=O)C(NC(=O)Cc3ccccc3)C2SC1` (stereo not drawn), the inhibition was -5.97% (inactive). In the case of `C[C@H]1[C@H](NC(=O)C(=NOC(C)(C)C(=O)O)c2csc(N)n2)C(=O)N1S(=O)(=O)O`, the inhibition was 1.3% (inactive). In the case of `CC1=C(C(=O)O)N2C(=O)C(NC(=O)CCCC(=O)O)C2SC1` (stereo not drawn), the inhibition was 10.9% (inactive). With `O=C(O)C[C@H]1c2ccccc2S(=O)(=O)N1c1ccccc1` the inhibition was -12.5% (inactive). With `Cc1nn(Cc2noc(C(=O)NCc3ccc(F)cc3)n2)c(C)c1Br` the inhibition was 5.51% (inactive). With `O=C(CCc1nnc(Cc2cccc(C(F)(F)F)c2)o1)NC1CC1` the inhibition was 2.17% (inactive). In the case of `COc1ccc(N(CC(=O)Nc2ccccc2C(=O)NCCc2ccccc2)S(C)(=O)=O)cc1OC`, the inhibition was -12.9% (inactive). With `CC(=O)Nc1ccc(S(=O)(=O)Oc2ccccc2N2C(=O)C3C4CCC(C4)C3C2=O)cc1` (stereo not drawn) the inhibition was 1.86% (inactive). In the case of `COc1ccc(N(CC(=O)NC2CC3CCC2C3)S(=O)(=O)c2ccc(C)cc2)cc1` (stereo not drawn), the inhibition was -6.68% (inactive). For `CN(C)CCCNc1ccc(-c2n[nH]c(=O)c3ccccc23)cc1[N+](=O)[O-]`, the inhibition was -4.76% (inactive). With `Cc1ccc2nc(C)c(Cl)c(=O)n2c1` the inhibition was -9.57% (inactive). With `COc1ccc(CCNC(=O)CCCCC(=O)NCCc2ccc(OC)cc2)cc1` the inhibition was -3.5% (inactive). With `O=S(=O)(NC1CCCCCC1)c1cccc2cccnc12` the inhibition was 5.87% (inactive). In the case of `COc1ccc(C(=O)O/N=C(/c2ccccc2)c2ccncc2)cc1OC`, the inhibition was -4.7% (inactive). For `COc1c(O)c(O)c2oc(-c3ccccc3)cc(=O)c2c1OC`, the inhibition was 9.73% (inactive). For `O=c1cc(-c2ccc(O)cc2)oc2cc(O)cc(O)c12`, the inhibition was 1.38% (inactive). In the case of `CCOC(=O)CC1(C)OCC(C[N+]2(C)CCCCC2)O1` (stereo not drawn), the inhibition was 5.82% (inactive). In the case of `COC(=O)[C@@H]1C[C@@]2(O)[C@H](O)[C@H](O)[C@H](O)C[C@H]2N1Cc1ccc(-c2ccccc2)cc1`, the inhibition was -7.22% (inactive). With `CC1CCN(CCNC(=O)c2ccc3c(=O)n(Cc4ccc(Cl)cc4)c(=S)[nH]c3c2)CC1` the inhibition was 4.39% (inactive). In the case of `COC(=O)c1ccc2c(=O)n(Cc3ccc(C(=O)NCCCN4CCC(C)CC4)cc3)c(=S)[nH]c2c1`, the inhibition was 2.98% (inactive). For `COc1ccc(S(=O)(=O)NN(C)c2ncc(C(F)(F)F)cc2Cl)cc1`, the inhibition was 2.03% (inactive). In the case of `CC(=O)NCCC(=O)NCC1(N(C)Cc2ccccc2)Cc2ccccc2C1`, the inhibition was -1.56% (inactive). For `c1ccc(-c2cc(N3CCCCC3)nc(-c3ccccc3)n2)cc1`, the inhibition was 5.32% (inactive). With `CO[C@@]12[C@H](COC(N)=O)C3=C(C(=O)C(C)=C(N)C3=O)N1C[C@@H]1N[C@@H]12` the inhibition was 6.71% (inactive). For `O=C(ONC1=NCCCCC1)c1cccc([N+](=O)[O-])c1`, the inhibition was -5.28% (inactive). For `Cc1ccnc(-n2c(C)nc3ccccc3c2=O)c1`, the inhibition was -16% (inactive). With `O=C(NC1CC2CCCC(C1)N2C(=O)Nc1ccccc1)c1ccccc1` (stereo not drawn) the inhibition was -0.41% (inactive).
